The test in a line: NALP1 inflammasome inhibitors in reconstituted yeast, colorimetric, S. cerevisiae, triplicate retest (AID 2071). Particulars: S. cerevisiae NALP1/ASC/caspase-1 growth, X-gal OD620, 72 h, stronger effect = higher value.

Each structure is given as a SMILES string. Out of some 280,000 compounds screened, about 1,700 (0.61%) were called active. Rule as the data show it: active = inhibition mostly above about 24% (no sharp cut-off); inactive = mostly below about 32%. What follows is part of a selection rich in actives, with near analogues and random picks from the rest.

The results in this text go back to PubChem BioAssay AID2071 (Sanford-Burnham Center for Chemical Genomics, 2009).

In the case of `CCCCCCCCCCCCn1ccc(=N)cc1`, the inhibition (at 10 µM unless noted) was 92.4% (active). For `O=C(N/N=C/c1c(O)n(C2CC2)c(=S)[nH]c1=O)c1ccccc1`, the inhibition (at 10 µM unless noted) is -16.2% (inactive). As for `COc1ccc(CNCCc2c[nH]c3ccccc23)cc1OC`, the inhibition (at 10 µM unless noted) was -6% (inactive). Regarding `CCN1CCN(Cc2cc(OC)c3c(c2)OCO3)CC1`, for the setting “at 10 µM unless noted”, the inhibition was -2.2% (inactive). `O=C(Nc1cccc(OC(=O)N2CCCCC2)c1)N1CCOCC1`: the inhibition (at 10 µM unless noted) is -35.9% (inactive). On to `CC(C)(C)c1ccc(OC(=O)N2CCCCC2)cc1`, for which, under “at 10 µM unless noted”, the inhibition is 41% (active). As for `CN1CCN(C(=O)COc2ccc(C(C)(C)C)cc2Br)CC1`, under “at 10 µM unless noted”, the inhibition is 8.8% (inactive).

As to `Cc1ccc(S(=O)(=O)N(C)c2ccc(C(=O)NCC3(N(C)C)CCCCC3)cc2)cc1`, the inhibition (at 10 µM unless noted) was 9.8% (inactive).

In the case of `COc1ccc(CNCCc2ccc3c(c2)OCO3)c(OC)c1OC`, the inhibition (at 10 µM unless noted) is 30.6% (inactive). The same measure, in the same setting: then `CC(C)c1ccc(OCC(=O)N2CCCN(C)CC2)cc1`, with 3.6% (inactive).

On to `C=CCN1C(=O)NC(=O)/C(=C/c2ccc(OCC(=O)Nc3ccc(C)cc3)cc2)C1=O`, for which the inhibition (at 10 µM unless noted) is 25% (inactive). The same measure, in the same setting: then `CCN1CCN(c2nc3c(c(=O)[nH]2)CCC3)CC1`, with 25.1% (inactive); and `CN(C)/C=C(\C=[N+](C)C)c1[nH]ncc1[N+](=O)[O-]`, with 35.3% (active); and `CCN(CC)C(=O)c1ccc(NC(=O)c2sccc2-c2ccccc2)cc1`, with 1% (inactive).

As to `O=C(N/N=C/c1c(O)n(C2CC2)c(=S)[nH]c1=O)c1ccccc1Cl`, for the setting “at 10 µM unless noted”, the inhibition was 3.2% (inactive). In the case of `Clc1ccc2nc3c(c(-c4ccccc4)c2c1)CNCC3`, the inhibition reads like this: (at 10 µM) 45% (active); (triplicate retest, at 20 µM) 66.3%. Turning to `COc1ccc2[nH]c3c(c2c1)CCN[C@H]3C`, for the setting “at 10 µM unless noted”, the inhibition was 14.7% (inactive).

Regarding `COc1ccc(N=Cc2c(O)n(C)c(=O)[nH]c2=O)cc1`, where the note is “at 10 µM unless noted”, the inhibition was 12.7% (inactive).

`CN(c1ccccc1)c1ccc([N+](=O)[O-])c2nonc12`: where the note is “at 10 µM unless noted”, the inhibition is -7.2% (inactive).

Consider `Cc1nc2ccccc2c(=O)n1-c1ccc(Cl)cc1Cl`, for which the inhibition (at 10 µM unless noted) was 11.2% (inactive).

As a reminder, the inhibition is the drop in the measured response relative to a control, in per cent.
